# “And” between values parts separate entries of the source, which are not always exact repeats. Equal entries are not always repeated. Inconclusive results are not listed. Unmarked numbers belong to inactive results. The source made the active and inactive calls. Calls follow the shape of the dose curve; as a rule, active = well fitted curve in the direction sought with a large enough effect in the repeat runs; inconclusive = weak or mixed curves; inactive = no such curve, though single readings can be large; an effect the other way counts as inactive or inconclusive.
# Assay: qHTS assay for identifying genotoxic compounds that show differential cytotoxicity against isogenic chicken DT40 cell lines with known DNA damage response pathways - wild type cell line (AID 743012); also: nearly all actives have a fitted effect of over 60% in size
# Settings: DT40 wild type chicken cells viability, CellTiter-Glo, 40 h; series mostly up to 68.4 µM; activity change, negative = cytotoxicity: at the top concentration
# Procedure, shortened: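 Viability of DNA repair-proficient chicken DT40 cells was assessed by CellTiter-Glo luminescence following 40 h compound exposure at 37 C/5% CO2.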
# % is scaled to controls: 0 for no effect and ±100 for the full control effect; potency is read from the fitted curve at half-maximal effect.
Compound,Potency,"activity change, negative = cytotoxicity"
CCN(CC)CCCN(c1ccccc1)C1Cc2ccccc2C1,0.531 µM (active),–
CN(C)c1ccc(N=Nc2ccccc2C(=O)O)cc1,–,8.46%
CCOC(=O)N1CCC(=C2c3ccc(Cl)cc3CCc3cccnc32)CC1,8.41 µM (active) and 8.63 µM (active),–
N#CSCSc1nc2ccccc2s1,0.864 µM (active),–
CCN(CC)CCNc1ccc(CO)c2sc3ccccc3c(=O)c12,0.841 µM (active),–
NC(=O)C(=O)N/N=C/c1ccc([N+](=O)[O-])o1,10.6 µM (active),–
C=C1C(C)(C)[C@@]2(Cl)C(Cl)[C@]1(Cl)C(Cl)(Cl)C2(Cl)Cl (stereo partly specified),47.7 µM (active),–
c1cc(OCC2CO2)cc(OCC2CO2)c1 (stereo unspecified),0.856 µM (active),–
Cc1cc(Nc2ccc(O)cc2)ccc1N,15.3 µM (active),–
CC(C)(C)C1=CC(=O)C=C(C(C)(C)C)C1=O,–,2.66%
Cc1c(C(=O)O)cccc1[N+](=O)[O-],62.1 µM (active),–
C[C@@]12C(=O)OC(=O)[C@]1(C)C1CCC2O1,–,3.91% [at 31.4 µM]
Nc1ccc2cc3ccc(N)cc3nc2c1,2.66 µM (active) and 5.45 µM (active),–
NC(=O)c1ccccc1N,–,3.71% [at 95 µM]
CCCCCCCCCCOCC(O)CN (stereo unspecified),4.73 µM (active),–
O=C1c2c(O)ccc(O)c2C(=O)c2c(NCCNCCO)ccc(NCCNCCO)c21,0.0072 µM (active),–
CCN=c1cc2oc3cc(NCC)c(C)cc3c(-c3ccccc3C(=O)OCC)c-2cc1C,484 nM (active) and 172 nM (active),–
C/C=C/C(=O)Oc1c(CCCCCC(C)C)cc([N+](=O)[O-])cc1[N+](=O)[O-],3.44 µM (active),–
CCCCCCCC/C=C\CCCCCCCC(=O)N(C)CC(=O)O,21.7 µM (active),–
CCCCCCCC/C=C/CCCOC(C)=O,–,-25.7%
O=C1NC2CCCCN2C12CCN(CCCN1c3ccccc3CCc3ccc(Cl)cc31)CC2 (stereo unspecified),9.44 µM (active),–
O=C(O)CCCCCCC(=O)O,–,1.01% [at 95 µM]
COc1cc(C(=O)NS(=O)(=O)c2ccccc2C)ccc1Cc1cn(C)c2ccc(NC(=O)OC3CCCC3)cc12,–,0.224%

# Assay: qHTS assay for identifying genotoxic compounds that show differential cytotoxicity against isogenic chicken DT40 cell lines with known DNA damage response pathways - Rev3 mutant cell line (AID 743014); also: nearly all actives have a fitted effect of over 55% in size
# Settings: chicken DT40 Rev3-/- viability, CellTiter-Glo, 40 h; series mostly up to 68.4 µM; activity, negative = cytotoxicity: at the top concentration
Compound,Potency,"activity, negative = cytotoxicity"
Cc1oc(-c2ccccc2)nc1CCOc1ccc(C[C@H](Nc2ccccc2C(=O)c2ccccc2)C(=O)O)cc1,61.1 µM (active),–
CC(=O)Oc1ccc(C2(c3ccc(OC(C)=O)cc3)C(=O)Nc3ccccc32)cc1,inactive,–
O=C(Oc1ccccc1)c1cccc(C(=O)Oc2ccccc2)c1,72.3 µM (active),–
Nc1ccc2cc3ccc(N)cc3nc2c1,2.98 µM (active) and 2.73 µM (active),–
O=C1c2c(O)ccc(O)c2C(=O)c2c(NCCNCCO)ccc(NCCNCCO)c21,0.0101 µM (active),–
CCO[Si](CCCSSSSCCC[Si](OCC)(OCC)OCC)(OCC)OCC,61.2 µM (active),–
O=C1OC(OC(=O)c2cccnc2Nc2cccc(C(F)(F)F)c2)c2ccccc21 (stereo unspecified),–,1.59%

# Assay: qHTS assay for identifying genotoxic compounds that show differential cytotoxicity against isogenic chicken DT40 cell lines with known DNA damage response pathways - Rad54/Ku70 mutant cell line (AID 743015); also: nearly all actives have a fitted effect of over 60% in size
# Settings: DT40 Rad54/Ku70 mutant viability, CellTiter-Glo, 40 h; series mostly up to 66.8 µM; activity change, negative = cytotoxicity: at the top concentration
Compound,Potency,"activity change, negative = cytotoxicity"
Cc1oc(-c2ccccc2)nc1CCOc1ccc(C[C@H](Nc2ccccc2C(=O)c2ccccc2)C(=O)O)cc1,54.5 µM (active),–
CCN1CCN(c2cc(-c3ccc(F)cc3)c3c(n2)CCCCCC3)CC1,–,-3.33%
C=C(C)C(=O)OCCC[Si](Cl)(Cl)Cl,–,-3.56% [at 95.1 µM]
CCN(CC)CCCN(c1ccccc1)C1Cc2ccccc2C1,1.5 µM (active),–
CCCCC(CC)COC(=O)c1ccc(O)cc1 (stereo unspecified),48.6 µM (active),–
CCOC(=O)N1CCC(=C2c3ccc(Cl)cc3CCc3cccnc32)CC1,9.44 µM (active) and 10.9 µM (active),–
N#CSCSc1nc2ccccc2s1,0.969 µM (active),–
CCN(CC)CCNc1ccc(CO)c2sc3ccccc3c(=O)c12,0.237 µM (active),–
NC(=O)C(=O)N/N=C/c1ccc([N+](=O)[O-])o1,16.8 µM (active),–
C=C1C(C)(C)[C@@]2(Cl)C(Cl)[C@]1(Cl)C(Cl)(Cl)C2(Cl)Cl (stereo partly specified),23.9 µM (active),–
c1cc(OCC2CO2)cc(OCC2CO2)c1 (stereo unspecified),1.36 µM (active),–
O=C(Oc1ccccc1)c1cccc(C(=O)Oc2ccccc2)c1,67 µM (active),–
Cc1cc(Nc2ccc(O)cc2)ccc1N,13.6 µM (active),–
C[C@@]12C(=O)OC(=O)[C@]1(C)C1CCC2O1,–,5.24% [at 30.7 µM]
Nc1ccc2cc3ccc(N)cc3nc2c1,1.33 µM (active) and 1.37 µM (active),–
NC(=O)c1ccccc1N,–,1.29% [at 95.1 µM]
CCCCCCCCCCOCC(O)CN (stereo unspecified),7.5 µM (active),–
CCN=c1cc2oc3cc(NCC)c(C)cc3c(-c3ccccc3C(=O)OCC)c-2cc1C,305 nM (active) and 109 nM (active),–
C/C=C/C(=O)Oc1c(CCCCCC(C)C)cc([N+](=O)[O-])cc1[N+](=O)[O-],2.43 µM (active),–
O=C(NO)c1ccccc1,50.4 µM (active),–
CCCCCCCC/C=C\CCCCCCCC(=O)N(C)CC(=O)O,27.3 µM (active),–
CCCCCCCC/C=C/CCCOC(C)=O,–,-2.29%
O=C1NC2CCCCN2C12CCN(CCCN1c3ccccc3CCc3ccc(Cl)cc31)CC2 (stereo unspecified),13.3 µM (active),–
CCO[Si](CCCSSSSCCC[Si](OCC)(OCC)OCC)(OCC)OCC,38.6 µM (active),–
O=C(O)CCCCCCC(=O)O,–,-0.978% [at 95.1 µM]
O=C1OC(OC(=O)c2cccnc2Nc2cccc(C(F)(F)F)c2)c2ccccc21 (stereo unspecified),–,8.79%

# Reference: PubChem BioAssay (Tox21)
